Data as given in PubChem BioAssay (Tox21).
Values joined by “and” are separate entries in the source; they are usually repeats but may differ in a detail not shown here. Equal values may be shown once. Inconclusive results are not listed. Entries that show only a call come without a potency. Where a structure was tested more than once in an assay, its records may differ in their call. Active and inactive are the calls of the source. Unless noted, calls come from the whole dose curve.

Experiments:
[1] = Nuclear factor erythroid 2-related factor 2/antioxidant responsive element (Nrf2/ARE) small molecule agonists: qHTS cell viability counter screen in human keratinocytes (AID 1919968; active = well fitted curve in the direction sought with a large enough effect in the repeat runs; an effect the other way counts as inactive or inconclusive; note: nearly all actives have a fitted effect of over 55% in size; note: potency is the fitted concentration of half-maximal effect)
Outline: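 Measured as CellTiter-Fluor fluorescence, this readout tracks cytotoxicity in the same wells as the ARE-luciferase screen. HaCaT reporter cells (1,500/well) received compounds after a 5 h pre-incubation and were exposed for 23 h.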

[2] = Nuclear factor erythroid 2-related factor 2/antioxidant responsive element (Nrf2/ARE) small molecule agonists: luciferase reporter gene qHTS assay in human keratinocytes (AID 1919969); note: nearly all actives have a fitted effect of over 35% in size; note: potency is the fitted concentration of half-maximal effect
[3] = biological target: Gonadotropin-releasing hormone receptor (Homo sapiens) (UniProt P30968); assay: Human gonadotropin-releasing hormone receptor (GnRHR) small molecule agonists, calcium flux assay in GnRHR-HEK293 cells (AID 1920063); note: nearly all actives have a fitted effect of over 35% in size
Outline: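 Fluorescence kinetics (480 nm excitation, 540 nm emission; 3 min, 1 s steps) report calcium mobilisation in human GnRHR-HEK293 cells in agonist mode. Dye incubation: 1 h, 37 C.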

[4] = biological target: KiSS-1 receptor (Homo sapiens) (UniProt Q969F8); assay: Human kisspeptin (KISS1R) small molecule agonists, calcium flux assay in KISS1R-HEK293 cells (AID 1920064; active = well fitted curve in the direction sought with a large enough effect in the repeat runs; an effect the other way counts as inactive or inconclusive)
Outline: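 Measures KISS1R agonism through calcium-sensitive dye fluorescence in stably transfected HEK293 cells, read for 3 min after pin-tool compound delivery; 15-point titrations in triplicate.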

[5] = p53 small molecule agonists, cell-based qHTS assay with human liver microsomes (AID 1963577);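 note: p53 response element beta-lactamase reporter cells with liver microsomes plus NADPH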
Outline: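 Cells carrying a p53-responsive bla reporter were rested 5 h (37 C, 5% CO2) before compound transfer. Human liver microsomes plus NADPH, 0.5 mg/mL final apiece, supplied metabolism during the 16 h 37 C exposure.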

[6] = p53 small molecule agonists, cell-based qHTS assay with human liver microsomes: qHTS cell viability counter screen (AID 1963579); note: nearly all actives have a fitted effect of over 45% in size
Outline: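 Seed p53RE-bla cells at 4,000 per well; incubate 5 h at 37 C; add compound, human liver microsomes and NADPH; incubate 16 h at 37 C; add CellTiter-Glo; after 30 min at room temperature, read luminescence.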

[7] = p53 small molecule agonists, cell-based qHTS assay with rat liver microsomes: qHTS cell viability counter screen (AID 1963580); note: nearly all actives have a fitted effect of over 45% in size
Outline: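 p53RE-bla HCT-116 cells (4,000/well) rested 5 h at 37 C, then given Tox21 compounds in DMSO with rat liver microsomes (0.5 mg/mL final) plus NADPH (0.5 mg/mL final) for 16 h at 37 C. Viability read by CellTiter-Glo luminescence after 30 min at room temperature.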

[8] = p53 small molecule agonists, cell-based qHTS assay: qHTS cell viability counter screen (AID 1963581); note: nearly all actives have a fitted effect of over 45% in size
Outline: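 In the same plates used for the p53 bla reporter, HCT-116 cells given compounds for 16 h at 37 C received CellTiter-Glo; luminescence was recorded 30 min later at room temperature.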

[9] = p53 small molecule agonists, cell-based qHTS assay (AID 1963582; active = well fitted activation curve with a large enough effect in the signal ratio in the repeat runs, not every such curve was filed as active; the % refers to the signal ratio)
Outline: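 Compounds are pin-transferred in DMSO onto p53RE-bla cells and incubated 16 h at 37 C. The B/G FRET beta-lactamase substrate is then applied for 2 h at RT and fluorescence recorded.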

[10] = biological target: 5-hydroxytryptamine receptor 2A (Homo sapiens) (UniProt P28223); assay: 5-hydroxytryptamine receptor 2A (HTR2A) small molecule antagonists, cell-based qHTS assay (AID 1963586); note: nearly all actives have a fitted effect of over 45% in size; note: potency is the fitted concentration of half-maximal effect
Outline: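 Antagonist-mode intracellular calcium assay: DOI (4 nM) added after 5 min compound pre-incubation at room temperature to dye-loaded HTR2A-CHO cells. Fluorescence followed for 3 min, sampled every second.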

[11] = biological target: 5-hydroxytryptamine receptor 2A (Homo sapiens) (UniProt P28223); assay: 5-hydroxytryptamine receptor 2A (HTR2A) small molecule agonists, cell-based qHTS assay (AID 1963587); note: nearly all actives have a fitted effect of over 30% in size
Outline: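 HTR2A-CHO cells, plated 18 h at 37 C/5% CO2, dye-loaded 1 h at 37 C; compounds in DMSO added by pin tool (agonist mode). Intracellular calcium flux read as kinetic fluorescence on FDSS over 2 min at 1 s intervals.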

[12] = biological target: Muscarinic acetylcholine receptor M1 (Homo sapiens) (UniProt P11229); assay: Cholinergic receptor muscarinic 1 (CHRM1) small molecule antagonists, cell-based qHTS assay (AID 1963588); note: nearly all actives have a fitted effect of over 40% in size; note: potency is the fitted concentration of half-maximal effect
Outline: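 CHRM1-CHO calcium-flux assay, antagonist mode. Cells were seeded 18 h, dye-loaded 1 h at 37 C and given compound for 5 min at RT, then acetylcholine was added at 50nM. FDSS fluorescence was read 3 min; 15 concentrations, three runs.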

[13] = biological target: Muscarinic acetylcholine receptor M1 (Homo sapiens) (UniProt P11229); assay: Cholinergic receptor muscarinic 1 (CHRM1) small molecule agonists, cell-based qHTS assay (AID 1963589); note: nearly all actives have a fitted effect of over 35% in size
Outline: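 Each compound was tested at 15 concentrations across three independent runs on dye-loaded CHO cells stably expressing human CHRM1, reading intracellular calcium fluorescence kinetically at 1 sec intervals.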

[14] = cAMP Responsive Elements (CRE) small molecule agonists, cell-based qHTS assay (AID 1963590)
Outline: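 Cell line: CRE-bla HEK 293T; medium DMEM/10% dialyzed FBS/0.1 mM NEAA/1 mM pyruvate/25 mM HEPES; 3 h compound exposure; beta-lactamase FRET readout after 2 h substrate loading at RT.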

[15] = cAMP Responsive Elements (CRE) small molecule antagonists, cell-based qHTS assay (AID 1963591; active = well fitted inhibition curve with a large enough effect in the signal ratio in the repeat runs, not every such curve was filed as active; the % refers to the signal ratio; note: potency is the fitted concentration of half-maximal effect)
Outline: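 Inhibition of NKH477-driven (0.25 uM final) CRE-beta-lactamase signal in HEK293T cells, 3 h compound exposure at 37 °C, detected by FRET substrate fluorescence.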

[16] = biological target: Beta-2 adrenergic receptor (Homo sapiens) (UniProt P07550); assay: Adrenergic beta2 receptor (ADRB2) small molecule antagonists, cell-based qHTS assay (AID 1963592); note: series mostly up to about 92 µM; nearly all actives have a fitted effect of over 50% in size
Outline: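 Cells (CHO, stable ADRB2 overexpression) incubated 18-20hr at 37C; compounds added from DMSO; agonist mix (1nM isoproterenol, 100uM IBMX, 25uM Ro-20-1724) added; 0.5hr RT; d2-cAMP and anti-cAMP-cryptate added; 1hr RT; 665/615 nm read.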

[17] = biological target: D(2) dopamine receptor (Homo sapiens) (UniProt P14416); assay: Dopamine D2 receptor (DRD2) small molecule agonists, cell-based qHTS assay (AID 1963594); note: nearly all actives have a fitted effect of over 35% in size; note: potency is the fitted concentration of half-maximal effect
Outline: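 HEK293 cells stably expressing DRD2 were cultured 24 h at 37 C, then given Ro20-1724 (0.1 mM final) and compounds for 10 min at room temperature. NKH477 (200nM) was then added for 30 min. cAMP was read by HTRF.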

[18] = biological target: D(2) dopamine receptor (Homo sapiens) (UniProt P14416); assay: Dopamine D2 receptor (DRD2) small molecule antagonists, cell-based qHTS assay (AID 1963595; active = well fitted inhibition curve with a large enough effect in the signal ratio in the repeat runs, with a control signal flat; the % refers to the signal ratio)
Outline: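 Readout: HTRF cAMP, cAMP-d2 competing with cellular cAMP for anti-cAMP cryptate, read after 1 h. Cells: DRD2-HEK293. Conditions: 0.1 mM Ro20-1724, 12 nM quinpirole, 200 nM NKH477, 30 min RT.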

[19] = biological target: Beta-2 adrenergic receptor (Homo sapiens) (UniProt P07550); assay: Adrenergic beta2 receptor (ADRB2) small molecule agonists, cell-based qHTS assay (AID 1963593);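 note: CHO cells stably overexpressing human ADRB2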
Outline: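 CHO cells stably over-expressing ADRB2 were plated overnight at 37C, then dosed with compounds plus a stimulation mix containing 100uM IBMX and 25uM Ro-20-1724 for 0.5hr at room temperature. cAMP was measured by HTRF competition, 1hr.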

[20] = G protein-coupled receptor (GPCR) small molecule agonists, calcium flux assay: HEK293 wild type cell line counter screen (AID 1920065); note: potency is the fitted concentration of half-maximal effect
Outline: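 Readout: fluorescence at 480 nm excitation/540 nm emission, sampled at 1 s intervals for 3 min. Cells had been cultured 18 h, then dye-loaded 1 h at 37 C before compound or ATP addition.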

Sequence of D(2) dopamine receptor (Homo sapiens) (P14416 whole entry, looked up): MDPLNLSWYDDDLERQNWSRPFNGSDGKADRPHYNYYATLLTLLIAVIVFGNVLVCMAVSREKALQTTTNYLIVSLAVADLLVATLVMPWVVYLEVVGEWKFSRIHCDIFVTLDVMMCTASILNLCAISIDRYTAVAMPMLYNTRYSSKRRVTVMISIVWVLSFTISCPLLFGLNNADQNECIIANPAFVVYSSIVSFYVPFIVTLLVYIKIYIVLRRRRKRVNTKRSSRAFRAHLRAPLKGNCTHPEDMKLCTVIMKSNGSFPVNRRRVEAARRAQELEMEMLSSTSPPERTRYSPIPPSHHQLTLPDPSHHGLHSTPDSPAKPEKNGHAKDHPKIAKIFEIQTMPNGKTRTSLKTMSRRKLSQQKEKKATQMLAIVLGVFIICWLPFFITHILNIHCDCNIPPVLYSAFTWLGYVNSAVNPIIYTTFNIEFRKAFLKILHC
Sequence of Gonadotropin-releasing hormone receptor (Homo sapiens) (P30968 whole entry, looked up): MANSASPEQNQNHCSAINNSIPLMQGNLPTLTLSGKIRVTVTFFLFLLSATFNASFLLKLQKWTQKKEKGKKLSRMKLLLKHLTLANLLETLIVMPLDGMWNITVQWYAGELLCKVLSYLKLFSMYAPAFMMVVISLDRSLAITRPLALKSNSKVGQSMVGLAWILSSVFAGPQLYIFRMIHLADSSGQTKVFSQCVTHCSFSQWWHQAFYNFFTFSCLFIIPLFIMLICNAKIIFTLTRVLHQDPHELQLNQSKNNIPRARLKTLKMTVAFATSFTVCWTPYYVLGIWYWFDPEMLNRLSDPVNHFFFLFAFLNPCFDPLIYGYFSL
Sequence of KiSS-1 receptor (Homo sapiens) (Q969F8 whole entry, looked up): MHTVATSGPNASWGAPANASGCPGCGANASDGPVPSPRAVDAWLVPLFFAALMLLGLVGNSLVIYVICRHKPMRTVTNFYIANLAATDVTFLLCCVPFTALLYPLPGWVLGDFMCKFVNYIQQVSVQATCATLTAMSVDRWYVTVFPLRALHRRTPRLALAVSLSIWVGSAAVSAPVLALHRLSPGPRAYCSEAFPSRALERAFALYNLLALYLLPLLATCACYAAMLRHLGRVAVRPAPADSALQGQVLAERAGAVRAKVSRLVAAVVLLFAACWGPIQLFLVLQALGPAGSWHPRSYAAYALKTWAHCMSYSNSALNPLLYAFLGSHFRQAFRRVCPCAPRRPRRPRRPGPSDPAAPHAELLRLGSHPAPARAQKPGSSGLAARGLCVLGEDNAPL
Sequence of Muscarinic acetylcholine receptor M1 (Homo sapiens) (P11229 whole entry, looked up): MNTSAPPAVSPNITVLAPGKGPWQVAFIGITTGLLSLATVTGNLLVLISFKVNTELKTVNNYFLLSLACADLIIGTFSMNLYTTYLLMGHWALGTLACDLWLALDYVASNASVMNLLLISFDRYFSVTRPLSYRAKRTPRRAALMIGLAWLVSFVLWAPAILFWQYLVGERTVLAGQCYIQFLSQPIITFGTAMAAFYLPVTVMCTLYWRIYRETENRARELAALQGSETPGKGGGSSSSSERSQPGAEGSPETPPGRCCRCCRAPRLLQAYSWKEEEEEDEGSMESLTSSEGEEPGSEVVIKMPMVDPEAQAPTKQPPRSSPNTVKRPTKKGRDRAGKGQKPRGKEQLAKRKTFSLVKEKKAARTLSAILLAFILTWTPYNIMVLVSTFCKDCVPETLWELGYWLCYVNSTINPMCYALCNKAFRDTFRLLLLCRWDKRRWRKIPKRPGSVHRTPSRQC
Sequence of 5-hydroxytryptamine receptor 2A (Homo sapiens) (P28223 whole entry, looked up): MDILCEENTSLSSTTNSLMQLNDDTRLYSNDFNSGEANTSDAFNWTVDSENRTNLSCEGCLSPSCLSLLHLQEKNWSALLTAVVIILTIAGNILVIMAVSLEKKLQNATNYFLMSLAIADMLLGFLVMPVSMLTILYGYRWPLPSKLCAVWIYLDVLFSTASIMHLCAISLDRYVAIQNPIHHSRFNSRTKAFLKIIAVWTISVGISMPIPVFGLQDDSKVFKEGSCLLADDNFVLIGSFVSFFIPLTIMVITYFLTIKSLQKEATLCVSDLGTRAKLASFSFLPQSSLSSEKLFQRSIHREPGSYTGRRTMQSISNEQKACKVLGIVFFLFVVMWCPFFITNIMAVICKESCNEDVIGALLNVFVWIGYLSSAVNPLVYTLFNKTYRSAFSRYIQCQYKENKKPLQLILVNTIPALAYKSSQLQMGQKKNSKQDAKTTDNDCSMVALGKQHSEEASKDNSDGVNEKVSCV
Sequence of Beta-2 adrenergic receptor (Homo sapiens) (P07550 whole entry, looked up): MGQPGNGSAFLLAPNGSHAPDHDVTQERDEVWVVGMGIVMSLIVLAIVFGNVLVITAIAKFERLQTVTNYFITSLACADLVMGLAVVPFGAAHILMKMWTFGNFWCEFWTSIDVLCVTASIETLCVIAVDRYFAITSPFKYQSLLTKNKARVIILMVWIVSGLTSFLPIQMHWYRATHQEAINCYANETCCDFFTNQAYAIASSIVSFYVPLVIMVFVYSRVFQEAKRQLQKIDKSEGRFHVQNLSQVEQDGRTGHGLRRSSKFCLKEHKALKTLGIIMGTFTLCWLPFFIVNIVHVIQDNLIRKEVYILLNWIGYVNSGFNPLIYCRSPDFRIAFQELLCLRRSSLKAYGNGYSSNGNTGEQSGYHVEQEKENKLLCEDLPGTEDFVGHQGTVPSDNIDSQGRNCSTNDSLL

SMILES | Potency [1] | Potency [2] | Potency [3] | Potency [4] | Potency [5] | Potency [6] | Potency [7] | Potency [8] | Potency [9] | Potency [10] | Potency [11] | Potency [12] | Potency [13] | Potency [14] | Potency [15] | Potency [16] | Potency [17] | Potency [18] | Potency [19] | Potency [20]
CCCCOC(=O)CC(CC(=O)OCCCC)(OC(C)=O)C(=O)OCCCC | inactive | inactive | inactive | inactive | inactive | inactive | inactive | inactive | inactive | inactive | inactive | inactive | inactive | inactive | inactive | inactive | inactive | inactive | – | –
CC(C)CC(=O)CC(C)C | inactive | inactive | inactive | inactive | inactive | inactive | inactive | inactive | inactive | inactive | inactive | inactive | inactive | inactive | inactive | inactive | inactive | inactive | – | –
C=C(C)C(=O)OCC(C)C | inactive | inactive | inactive | inactive | inactive | inactive | inactive | inactive | inactive | inactive | inactive | inactive | inactive | inactive | – | inactive | inactive | inactive | inactive | –
CCCCCCCC(=O)OC | inactive | inactive | inactive | inactive | inactive | – | inactive | – | inactive | inactive | inactive | inactive | inactive | inactive | inactive | inactive | inactive and 61.1 µM (active) | inactive | inactive | –
Oc1ccc2ccccc2c1N=Nc1ccccc1 | inactive | 30.6 µM (active) and 21.7 µM (active) | inactive | inactive | inactive | – | inactive | inactive | inactive | inactive | inactive | 472 nM (active) and inactive | inactive | inactive | inactive | inactive | inactive | inactive | – | –
Cc1cc(CC(=O)O)n(C)c1C(=O)c1ccc(Cl)cc1 | inactive | inactive | inactive | inactive | inactive | inactive | inactive | inactive | inactive | inactive | inactive | inactive | inactive | – | – | inactive | inactive | inactive | inactive | –
CC(=O)OCCC(C)C | inactive | inactive | inactive | inactive | inactive | inactive | inactive | inactive | inactive | inactive | inactive | inactive | inactive | inactive | inactive | inactive | inactive | inactive | inactive | –
CC(C)OP(=O)(CP(=O)(OC(C)C)OC(C)C)OC(C)C | inactive | inactive | inactive | inactive | inactive | inactive | inactive | inactive | inactive | inactive | inactive | – | inactive | inactive | inactive | inactive | inactive | inactive | inactive | –
O=C(O)CCCCCCCCC(=O)O | inactive | inactive | inactive | inactive | inactive | – | inactive | – | inactive | inactive | inactive | inactive | inactive | inactive | inactive | inactive | inactive | inactive | – | –
CCCCCCCC(=O)OCC(O)CO (stereo not given) | inactive | inactive | inactive | inactive | inactive | inactive | inactive | inactive | inactive | inactive | inactive | inactive | – | – | inactive | inactive | inactive | inactive | inactive | –
CCCCC(CC)COC(=O)/C=C/c1ccc(OC)cc1 (stereo not given) | inactive | inactive | inactive | inactive | inactive | inactive | inactive | inactive | inactive | inactive | inactive | inactive | inactive | inactive | – | inactive | inactive | inactive | inactive | –
NS(=O)(=O)c1cc(C(=O)O)c(NCc2ccco2)cc1Cl | inactive | inactive | inactive | inactive | – | – | – | – | – | – | – | – | – | inactive | inactive | – | inactive | inactive | inactive | inactive
CCn1cc(C(=O)O)c(=O)c2ccc(C)nc21 | inactive | inactive | inactive | inactive | – | – | – | inactive | – | inactive and 3.34 µM (active) | inactive | inactive | inactive | – | – | inactive | inactive | inactive | inactive | inactive
NC(=O)c1ncn([C@@H]2O[C@H](CO)[C@@H](O)[C@H]2O)n1 | inactive | inactive | inactive | inactive | inactive | inactive | inactive | inactive | – | – | – | – | – | inactive | inactive | inactive | inactive | inactive | inactive | –
COc1ccc(OC)cc1 | inactive | inactive | inactive | inactive | inactive | inactive | inactive | inactive | inactive | inactive | inactive | inactive | inactive | inactive | inactive | inactive | inactive | inactive | inactive | –
CCN(CC)C(=S)SSC(=S)N(CC)CC | 96.9 nM (active) and 99.2 nM (active) and 29.8 µM (active) | inactive | inactive | inactive | – | – | – | – | – | – | – | – | – | inactive | 1190 nM (active) | inactive | inactive | inactive | inactive | inactive and 25.1 µM (active)
COCC(C)N (stereo not given) | inactive | inactive | inactive | inactive | inactive | inactive | inactive | inactive | inactive | inactive | inactive | inactive | inactive | inactive | inactive | inactive | inactive | inactive | inactive | –
